# Results published in the supplement of paper PMC11732987, “Enantioselective OTUD7B fragment discovery through chemoproteomics screening and high-throughput optimisation” (Communications Chemistry, 2025).
# A number with no mark means an inactive call.
# Assays:
# Test in all cases: log2 ratio of Biotin-Ahx-Ub-VS probe labelling (fragment/DMSO); higher = less target engagement (more negative = stronger competition), active = hit call of the paper (q ≤ 0.05, log2 ratio ≤ -1)
# Conditions in all cases: compound concentration: 200 uM; treatment time: 3 h
# OTUD6B = biological target: T1, OTUD6B (UniProt Q8N6M0)
# T1 sequence (whole entry): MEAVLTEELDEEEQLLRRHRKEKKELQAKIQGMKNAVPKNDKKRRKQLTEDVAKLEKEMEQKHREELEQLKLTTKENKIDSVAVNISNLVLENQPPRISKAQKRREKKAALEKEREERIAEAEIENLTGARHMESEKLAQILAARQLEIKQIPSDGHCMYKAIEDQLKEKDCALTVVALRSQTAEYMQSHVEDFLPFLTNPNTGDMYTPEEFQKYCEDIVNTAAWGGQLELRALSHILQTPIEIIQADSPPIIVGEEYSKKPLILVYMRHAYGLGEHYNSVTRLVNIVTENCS
# Method in brief: (§1)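 Each value is an average log2 ratio of fragment to vehicle, tested by unpaired t-test. The underlying Spectronaut label-free quantities were global-median-normalised, and only proteins with ≥2 unique peptides were included. Triplicate HEK293T lysate samples (495 µg) were exposed to fragment at 200 µM or vehicle for 3 h, then to Biotin-Ahx-Ub-VS at 0.5 µM final for 1 h, before NeutrAvidin enrichment of labelled DUBs, LysC and trypsin digestion, and diaPASEF LC-MS/MS.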
# OTUD7B = biological target: T2, OTUD7B (UniProt Q6GQQ9)
# T2 sequence (whole entry): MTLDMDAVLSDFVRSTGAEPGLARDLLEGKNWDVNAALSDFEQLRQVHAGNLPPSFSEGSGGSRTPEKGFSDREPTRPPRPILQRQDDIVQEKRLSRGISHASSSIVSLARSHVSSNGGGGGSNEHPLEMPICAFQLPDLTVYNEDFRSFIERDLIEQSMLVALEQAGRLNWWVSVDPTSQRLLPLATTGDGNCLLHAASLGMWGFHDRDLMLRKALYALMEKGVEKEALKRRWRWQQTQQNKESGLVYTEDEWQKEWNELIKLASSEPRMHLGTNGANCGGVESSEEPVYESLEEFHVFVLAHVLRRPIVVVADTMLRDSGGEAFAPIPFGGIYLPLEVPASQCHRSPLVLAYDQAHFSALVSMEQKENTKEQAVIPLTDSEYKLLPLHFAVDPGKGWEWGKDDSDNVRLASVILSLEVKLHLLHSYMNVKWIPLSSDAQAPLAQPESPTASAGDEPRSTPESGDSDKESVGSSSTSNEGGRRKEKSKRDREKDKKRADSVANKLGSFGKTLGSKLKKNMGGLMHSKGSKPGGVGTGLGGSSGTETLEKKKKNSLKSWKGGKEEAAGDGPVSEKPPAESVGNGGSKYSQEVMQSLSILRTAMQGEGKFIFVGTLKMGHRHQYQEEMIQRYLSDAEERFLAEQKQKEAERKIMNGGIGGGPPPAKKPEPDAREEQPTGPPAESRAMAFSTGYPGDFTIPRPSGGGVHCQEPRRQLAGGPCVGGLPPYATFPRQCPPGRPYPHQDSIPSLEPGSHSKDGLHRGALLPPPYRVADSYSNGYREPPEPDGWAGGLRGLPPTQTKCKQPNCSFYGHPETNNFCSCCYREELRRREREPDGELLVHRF
# Method in brief: as §1
# PRPF8 = PRPF8 (UniProt Q6P2Q9)
# Method in brief: as §1
# PSMD7 = biological target: T3, PSMD7 (UniProt P51665)
# T3 sequence (whole entry): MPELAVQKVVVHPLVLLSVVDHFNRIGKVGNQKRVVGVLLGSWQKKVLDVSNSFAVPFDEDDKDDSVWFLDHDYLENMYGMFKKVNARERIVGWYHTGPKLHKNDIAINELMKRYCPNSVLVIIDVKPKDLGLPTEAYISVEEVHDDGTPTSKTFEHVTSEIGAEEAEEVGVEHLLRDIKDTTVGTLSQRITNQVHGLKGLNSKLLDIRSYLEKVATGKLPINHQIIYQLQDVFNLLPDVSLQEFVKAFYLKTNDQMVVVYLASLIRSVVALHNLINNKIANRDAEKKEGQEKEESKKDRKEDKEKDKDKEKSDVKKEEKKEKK
# Method in brief: as §1
# UCHL1 = UCHL1 (UniProt P09936)
# Method in brief: as §1
# UCHL3 = biological target: T4, UCHL3 (UniProt P15374)
# T4 sequence (whole entry): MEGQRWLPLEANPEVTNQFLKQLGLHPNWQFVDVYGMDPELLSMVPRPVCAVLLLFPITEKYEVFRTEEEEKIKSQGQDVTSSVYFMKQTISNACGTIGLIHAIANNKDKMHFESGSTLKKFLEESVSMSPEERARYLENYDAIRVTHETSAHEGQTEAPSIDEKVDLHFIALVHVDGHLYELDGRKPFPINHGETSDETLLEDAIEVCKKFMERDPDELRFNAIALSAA
# Method in brief: as §1
# UCHL5 = biological target: T5, UCHL5 (UniProt Q9Y5K5)
# T5 sequence (whole entry): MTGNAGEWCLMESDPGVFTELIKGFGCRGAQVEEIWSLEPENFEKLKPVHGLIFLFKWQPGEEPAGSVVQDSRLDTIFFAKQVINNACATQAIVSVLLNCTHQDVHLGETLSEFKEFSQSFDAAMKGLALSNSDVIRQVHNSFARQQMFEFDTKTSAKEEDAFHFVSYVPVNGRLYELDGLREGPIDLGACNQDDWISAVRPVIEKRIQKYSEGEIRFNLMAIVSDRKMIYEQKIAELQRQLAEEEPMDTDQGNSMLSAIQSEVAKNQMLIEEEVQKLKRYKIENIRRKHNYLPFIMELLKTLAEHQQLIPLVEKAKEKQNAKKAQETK
# Method in brief: as §1
# USP10 = USP10 (UniProt Q14694)
# Method in brief: as §1
# USP15 = biological target: T6, USP15 (UniProt Q9Y4E8)
# T6 sequence (whole entry): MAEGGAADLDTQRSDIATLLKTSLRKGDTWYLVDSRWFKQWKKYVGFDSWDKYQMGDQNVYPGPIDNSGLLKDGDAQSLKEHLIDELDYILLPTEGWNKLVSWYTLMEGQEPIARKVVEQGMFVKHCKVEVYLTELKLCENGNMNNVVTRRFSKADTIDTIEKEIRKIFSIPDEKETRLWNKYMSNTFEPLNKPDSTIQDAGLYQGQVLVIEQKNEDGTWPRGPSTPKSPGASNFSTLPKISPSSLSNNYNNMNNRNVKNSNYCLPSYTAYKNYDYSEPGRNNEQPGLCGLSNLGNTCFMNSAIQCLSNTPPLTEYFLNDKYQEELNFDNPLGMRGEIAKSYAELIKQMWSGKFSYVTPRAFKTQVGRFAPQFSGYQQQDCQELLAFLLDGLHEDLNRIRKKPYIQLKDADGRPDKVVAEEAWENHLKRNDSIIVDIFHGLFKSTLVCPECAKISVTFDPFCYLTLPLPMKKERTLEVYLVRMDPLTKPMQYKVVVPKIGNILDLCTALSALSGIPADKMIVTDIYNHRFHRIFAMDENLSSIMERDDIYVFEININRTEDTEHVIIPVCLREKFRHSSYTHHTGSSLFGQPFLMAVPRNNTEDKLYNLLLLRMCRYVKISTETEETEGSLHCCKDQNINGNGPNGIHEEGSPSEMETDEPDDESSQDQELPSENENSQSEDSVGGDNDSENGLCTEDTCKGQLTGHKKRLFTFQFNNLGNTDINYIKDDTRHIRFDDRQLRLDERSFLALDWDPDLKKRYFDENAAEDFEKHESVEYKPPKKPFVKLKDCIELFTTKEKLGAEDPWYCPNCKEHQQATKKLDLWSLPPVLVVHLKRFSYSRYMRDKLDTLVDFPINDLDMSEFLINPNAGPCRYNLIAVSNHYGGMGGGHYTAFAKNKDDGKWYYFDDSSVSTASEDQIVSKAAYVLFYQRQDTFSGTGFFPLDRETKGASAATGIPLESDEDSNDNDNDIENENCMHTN
# Method in brief: as §1
# USP16 = USP16 (UniProt Q9Y5T5)
# Method in brief: as §1
# USP10, sequence (Q14694 whole entry): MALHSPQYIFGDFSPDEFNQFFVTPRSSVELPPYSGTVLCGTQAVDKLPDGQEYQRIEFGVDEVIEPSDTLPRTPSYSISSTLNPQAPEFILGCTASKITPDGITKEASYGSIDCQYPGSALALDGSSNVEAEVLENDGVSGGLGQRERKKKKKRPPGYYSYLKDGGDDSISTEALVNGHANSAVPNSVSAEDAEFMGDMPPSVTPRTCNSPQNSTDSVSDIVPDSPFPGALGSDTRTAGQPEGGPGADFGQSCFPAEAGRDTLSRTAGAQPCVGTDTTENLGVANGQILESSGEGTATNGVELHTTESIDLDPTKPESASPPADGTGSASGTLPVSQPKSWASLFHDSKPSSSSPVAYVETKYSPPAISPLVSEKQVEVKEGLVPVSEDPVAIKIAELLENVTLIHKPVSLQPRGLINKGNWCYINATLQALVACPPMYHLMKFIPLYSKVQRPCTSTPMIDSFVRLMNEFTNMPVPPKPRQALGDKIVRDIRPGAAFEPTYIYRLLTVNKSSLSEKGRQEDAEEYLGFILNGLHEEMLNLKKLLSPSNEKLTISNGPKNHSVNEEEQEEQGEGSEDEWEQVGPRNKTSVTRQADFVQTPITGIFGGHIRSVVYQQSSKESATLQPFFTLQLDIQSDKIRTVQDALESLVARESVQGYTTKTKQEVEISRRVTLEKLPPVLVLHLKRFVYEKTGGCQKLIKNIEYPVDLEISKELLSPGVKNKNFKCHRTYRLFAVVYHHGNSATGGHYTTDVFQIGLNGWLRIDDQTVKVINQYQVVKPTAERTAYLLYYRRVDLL
# USP16, sequence (Q9Y5T5 whole entry, looked up): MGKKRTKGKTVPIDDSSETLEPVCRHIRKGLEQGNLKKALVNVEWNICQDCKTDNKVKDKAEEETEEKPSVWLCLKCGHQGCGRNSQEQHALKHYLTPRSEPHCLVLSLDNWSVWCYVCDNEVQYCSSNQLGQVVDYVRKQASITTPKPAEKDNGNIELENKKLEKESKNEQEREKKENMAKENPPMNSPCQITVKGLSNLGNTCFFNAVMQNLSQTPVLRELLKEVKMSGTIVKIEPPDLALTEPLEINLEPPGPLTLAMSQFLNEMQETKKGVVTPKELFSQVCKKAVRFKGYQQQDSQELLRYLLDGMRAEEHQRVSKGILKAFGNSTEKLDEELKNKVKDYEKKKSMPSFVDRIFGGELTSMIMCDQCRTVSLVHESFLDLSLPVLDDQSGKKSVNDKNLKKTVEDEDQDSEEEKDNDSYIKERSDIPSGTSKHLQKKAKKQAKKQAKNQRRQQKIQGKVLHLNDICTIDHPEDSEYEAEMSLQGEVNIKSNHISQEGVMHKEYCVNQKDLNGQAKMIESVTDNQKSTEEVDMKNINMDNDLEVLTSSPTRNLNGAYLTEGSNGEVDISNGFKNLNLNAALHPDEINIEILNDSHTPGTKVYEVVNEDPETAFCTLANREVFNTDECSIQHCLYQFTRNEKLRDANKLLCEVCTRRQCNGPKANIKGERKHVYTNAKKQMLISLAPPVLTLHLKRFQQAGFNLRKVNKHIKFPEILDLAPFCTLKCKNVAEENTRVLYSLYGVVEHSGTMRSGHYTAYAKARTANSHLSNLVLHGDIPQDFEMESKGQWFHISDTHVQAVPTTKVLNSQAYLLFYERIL
# UCHL1, sequence (P09936 whole entry, looked up): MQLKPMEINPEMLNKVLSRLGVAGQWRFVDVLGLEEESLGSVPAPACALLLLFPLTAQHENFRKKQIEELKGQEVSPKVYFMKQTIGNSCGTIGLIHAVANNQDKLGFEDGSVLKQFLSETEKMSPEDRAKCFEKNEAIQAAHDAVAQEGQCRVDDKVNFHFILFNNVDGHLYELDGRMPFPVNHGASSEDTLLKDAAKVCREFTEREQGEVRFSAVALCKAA
compound,measurement,setting,value
Cl.O=C(CCl)NC1(c2ncccn2)CCC1,log2 ratio of Biotin-Ahx-Ub-VS probe labelling,OTUD6B,0.0771
same,log2 ratio of Biotin-Ahx-Ub-VS probe labelling,OTUD7B,-0.227
same,log2 ratio of Biotin-Ahx-Ub-VS probe labelling,PRPF8,-0.0462
same,log2 ratio of Biotin-Ahx-Ub-VS probe labelling,PSMD7,-0.289
same,log2 ratio of Biotin-Ahx-Ub-VS probe labelling,UCHL1,-1.41 (active)
same,log2 ratio of Biotin-Ahx-Ub-VS probe labelling,UCHL3,0.32
same,log2 ratio of Biotin-Ahx-Ub-VS probe labelling,UCHL5,-0.0083
same,log2 ratio of Biotin-Ahx-Ub-VS probe labelling,USP10,0.0419
same,log2 ratio of Biotin-Ahx-Ub-VS probe labelling,USP15,0.0327
same,log2 ratio of Biotin-Ahx-Ub-VS probe labelling,USP16,0.0942
